Compound activity from PubChem BioAssay.
KCC2 mod: modulates chloride dependent transport by human KCC2 | actives 2.2% (n = 190,000) | B-score of Tl+ flux slope (higher = more flux/activation; lower = inhibition) at 10 µM | Q9H2X9 | KCC2 cells, thallium flux FluoZin-2 fluorescence;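 active = thallium flux slope and its plate-corrected score both differing from the plate sample mean at a set confidence after two filtering rounds, in either direction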;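 note: slope of fluorescence scaled to starting intensity during 10 to 20 s after thallium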
Target sequence (Q9H2X9 whole entry, looked up): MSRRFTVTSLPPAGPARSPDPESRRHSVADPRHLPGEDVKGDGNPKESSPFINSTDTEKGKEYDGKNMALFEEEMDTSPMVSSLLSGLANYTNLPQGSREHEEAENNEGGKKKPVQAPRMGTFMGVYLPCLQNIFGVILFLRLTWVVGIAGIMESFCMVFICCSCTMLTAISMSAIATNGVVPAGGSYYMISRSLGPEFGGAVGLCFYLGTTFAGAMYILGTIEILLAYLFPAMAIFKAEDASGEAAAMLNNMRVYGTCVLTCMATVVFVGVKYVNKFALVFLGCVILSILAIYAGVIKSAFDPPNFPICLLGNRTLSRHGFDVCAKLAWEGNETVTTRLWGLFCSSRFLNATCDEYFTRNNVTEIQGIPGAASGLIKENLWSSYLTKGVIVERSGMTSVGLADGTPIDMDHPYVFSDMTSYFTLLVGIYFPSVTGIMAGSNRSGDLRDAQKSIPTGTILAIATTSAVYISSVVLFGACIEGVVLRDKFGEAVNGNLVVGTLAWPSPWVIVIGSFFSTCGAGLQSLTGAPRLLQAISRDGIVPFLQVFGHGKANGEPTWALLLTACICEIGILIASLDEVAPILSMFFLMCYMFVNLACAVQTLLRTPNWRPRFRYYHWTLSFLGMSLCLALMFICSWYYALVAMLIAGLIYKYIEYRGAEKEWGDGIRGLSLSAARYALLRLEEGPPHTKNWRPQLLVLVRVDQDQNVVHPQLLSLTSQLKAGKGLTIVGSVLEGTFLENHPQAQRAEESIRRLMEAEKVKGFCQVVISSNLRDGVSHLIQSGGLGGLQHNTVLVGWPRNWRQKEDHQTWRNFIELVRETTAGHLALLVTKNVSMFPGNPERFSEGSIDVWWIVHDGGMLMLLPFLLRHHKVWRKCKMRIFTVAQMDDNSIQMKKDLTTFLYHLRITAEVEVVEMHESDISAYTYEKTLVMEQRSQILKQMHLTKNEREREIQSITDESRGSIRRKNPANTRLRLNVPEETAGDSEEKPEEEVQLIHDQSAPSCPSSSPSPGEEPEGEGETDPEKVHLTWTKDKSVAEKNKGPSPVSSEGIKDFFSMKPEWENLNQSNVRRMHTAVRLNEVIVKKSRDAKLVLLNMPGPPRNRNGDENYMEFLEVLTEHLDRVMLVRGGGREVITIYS
RAM network inh: yeast RAM network inhibition | actives 1.8% (n = 190,000) | S. cerevisiae dse1pr::URA3 reporter, 5-FOA growth OD615, 2 d; analog-sensitive cbk1-as2 kinase mutant strain | inhibition, % at 50 µM | AID 868;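 active = inhibition above a set limit, 3 SD over mean compound inhibition, cut at about 8.4% in these data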;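 note: 0% = DMSO-only wells with no growth and 100% = 10 µM 1-NA-PP1 full growth; inhibition rescues growth on 5-FOA so higher OD means more RAM inhibition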
S1P4 agonist: agonists of human S1P4 receptor. AID 1509. S1P4-expressing cell line, agonist reporter assay. actives 0.35% (n = 220,000). activation, % at 4.98 µM; in the data active = activation above about 11%;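 note: 0% = DMSO vehicle and 100% = reference agonist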
S1P3 antag: blocks the human S1P3 receptor; CHO S1P3 NFAT-BLA reporter, FRET fluorescence, antagonist mode; inhibition, % at 4.98 µM; actives 0.27% (n = 170,000); AID 485;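 active = inhibition above the plate cutoff, the mean inhibition of test wells on that plate plus 3 SD, cut at about 28% in these data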;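 note: cells challenged with S1P at its EC80 of 0.8 µM; blue over green emission ratio from cleaved BLA substrate after 4 h stimulation; 0% = S1P-stimulated wells and 100% = unstimulated DMSO-only wells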
S1P4 antag: human S1P4 receptor antagonism; O95977; AID 1510; S1P4-expressing cells, antagonist mode, reporter read-out; inhibition, % at 4.98 µM; actives 0.26% (n = 220,000); in the data active = inhibition above about 29%;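 note: 0% = wells stimulated with agonist and 100% = vehicle wells without agonist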
ROMK mod: human ROMK K+ channel modulation, primary screen; Tet-inducible ROMK, thallium flux fluorescence; actives lie on both sides; B-score at 10 µM; actives 2% (n = 130,000); AID 1918;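 active = signal ratio slope over the read window, or its plate-corrected B-score, at least 3 SD from the plate mean, either direction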;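 note: B-score of the F/F0 ratio slope over 7 to 12 s after thallium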
ROMK retest: retested hit modulating human ROMK potassium channel; actives 54% (n = 3,000); AID 1917; shares compounds with ROMK mod; normalized thallium flux (F/F0 slope) at 10 µM; ROMK thallium flux, fluorescence ratio; hits give low values;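 active = Flux at 10 µM at least 3 SD below or above vehicle control mean in one or both replicates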
Active calls of the source: *. Hits are enriched below; roughly 5.1% of the tested compounds scored in any of these assays.

COc1ccc(Cn2c(-c3ccc(OC)cc3)nc3ccccc32)cc1 was read as KCC2 mod -0.025, RAM network inh -1, S1P4 agonist 1, S1P4 antag -5, ROMK mod -2.5* and ROMK retest inconclusive.
`Cc1ccc(Nc2nc(CSc3nnc(-c4cccs4)o3)cs2)cc1` gave KCC2 mod 0.34, RAM network inh 5, S1P4 agonist 0, S1P3 antag 1 and S1P4 antag -7.
For Cc1ccsc1/C=N/Nc1nc(Cl)c(Cl)cc1Cl the results were KCC2 mod 3.6, RAM network inh 0, S1P4 agonist 1 and S1P4 antag 3.
Screening COc1ccc(N2CCN(c3oc(COc4ccc(Cl)cc4Cl)nc3C#N)CC2)cc1 returned RAM network inh 3, S1P4 agonist 2, S1P3 antag 1, S1P4 antag 5 and ROMK mod -0.83.
For Cc1ccc(NC(=O)C(C)N2C(=O)c3ccccc3C2=O)nc1 (stereo not given) the results were KCC2 mod 2.7, RAM network inh 1, S1P4 agonist -2, S1P3 antag -20, S1P4 antag 7 and ROMK mod 0.36.
For O=C(c1ccc(-n2c(SCc3cccc(F)c3)nc3ccccc3c2=O)cc1)N1CCOCC1 the results were KCC2 mod -1.4, RAM network inh 2, S1P4 agonist -1, S1P3 antag 4, S1P4 antag -19, ROMK mod -3.4* and ROMK retest 0.059*.
`CCCCCC1=NN2C(=O)CC(=O)N=C2S1` gave KCC2 mod -0.39, S1P4 agonist 1, S1P3 antag -6 and S1P4 antag 4.
O=c1[nH]c(CN2CCN(c3ccc([N+](=O)[O-])cc3)CC2)nc2ccsc12 was read as KCC2 mod 0.39, RAM network inh 1, S1P4 agonist -4, S1P4 antag 4, ROMK mod -3.5* and ROMK retest 0.059*.
For CCCCOC(=O)CSC1=C(C#N)C(c2cccnc2)C(C(=O)OCC)=C(c2ccccc2)N1 (stereo not given) the results were KCC2 mod -1.4, RAM network inh 1, S1P4 agonist -1, S1P3 antag 11, S1P4 antag -10, ROMK mod -3.4* and ROMK retest 0.067*.
COc1ccc(C(=O)NCc2ccc(C(=O)NCC(OC)OC)cc2)cc1OC was read as KCC2 mod 0.06, RAM network inh 3, S1P4 agonist 0, S1P3 antag -13, S1P4 antag -12 and ROMK mod -0.96.
For O=C(CN1C(=O)C2CC=CCC2C1=O)Nc1ccc(S(=O)(=O)N2CCOCC2)cc1 (stereo not given) the results were KCC2 mod 0.49, RAM network inh -1, S1P4 agonist 2, S1P3 antag -12, S1P4 antag -17 and ROMK mod -0.52.
Screening COc1cc(/C=C(\C#N)C(N)=O)ccc1OS(=O)(=O)c1ccc(C)cc1 returned KCC2 mod 0.42, RAM network inh 0, S1P4 agonist 0, S1P3 antag -10, S1P4 antag -3 and ROMK retest 0.041*.
For CC(=O)Nc1ccc(S(=O)(=O)N2CCN(Cc3nc4sc(C)c(C)c4c(=O)[nH]3)CC2)cc1 the results were S1P4 agonist 2, S1P3 antag -7, S1P4 antag -10 and ROMK retest 0.074.
For COc1cccc(/C(O)=C/c2nc3ccc(C(=O)NCCc4cccc(C)c4)cc3[nH]c2=O)c1 the results were KCC2 mod 0.013, RAM network inh 2, S1P4 agonist 1, S1P3 antag -7, S1P4 antag -8 and ROMK retest 0.062*.
`CCC(=O)Nc1ccc(Cl)c(NC(=O)c2c(OC)cccc2OC)c1` gave KCC2 mod -0.6, RAM network inh 2, S1P4 agonist -1, S1P3 antag -14, S1P4 antag -16 and ROMK mod 0.33.
